# Experimental data from ChEMBL document CHEMBL3988442, “University of Dundee, Small-Polar-MMV Screening Library” (2021).
# For some assays here: Potency and affinity values are given separately.
# How the values were obtained:
# Design in all cases: scale not given: direction of the effect not stated beside the values
# [1] = biological target: Protein translocase subunit SecA (Escherichia coli (strain K12)) (UniProt P10408); assay: Assay to Identify E. coli SecA ATPase Inhibitors; assay type: functional; details: 30 µM
# Protein translocase subunit SecA (Escherichia coli (strain K12)), sequence (P10408 whole entry): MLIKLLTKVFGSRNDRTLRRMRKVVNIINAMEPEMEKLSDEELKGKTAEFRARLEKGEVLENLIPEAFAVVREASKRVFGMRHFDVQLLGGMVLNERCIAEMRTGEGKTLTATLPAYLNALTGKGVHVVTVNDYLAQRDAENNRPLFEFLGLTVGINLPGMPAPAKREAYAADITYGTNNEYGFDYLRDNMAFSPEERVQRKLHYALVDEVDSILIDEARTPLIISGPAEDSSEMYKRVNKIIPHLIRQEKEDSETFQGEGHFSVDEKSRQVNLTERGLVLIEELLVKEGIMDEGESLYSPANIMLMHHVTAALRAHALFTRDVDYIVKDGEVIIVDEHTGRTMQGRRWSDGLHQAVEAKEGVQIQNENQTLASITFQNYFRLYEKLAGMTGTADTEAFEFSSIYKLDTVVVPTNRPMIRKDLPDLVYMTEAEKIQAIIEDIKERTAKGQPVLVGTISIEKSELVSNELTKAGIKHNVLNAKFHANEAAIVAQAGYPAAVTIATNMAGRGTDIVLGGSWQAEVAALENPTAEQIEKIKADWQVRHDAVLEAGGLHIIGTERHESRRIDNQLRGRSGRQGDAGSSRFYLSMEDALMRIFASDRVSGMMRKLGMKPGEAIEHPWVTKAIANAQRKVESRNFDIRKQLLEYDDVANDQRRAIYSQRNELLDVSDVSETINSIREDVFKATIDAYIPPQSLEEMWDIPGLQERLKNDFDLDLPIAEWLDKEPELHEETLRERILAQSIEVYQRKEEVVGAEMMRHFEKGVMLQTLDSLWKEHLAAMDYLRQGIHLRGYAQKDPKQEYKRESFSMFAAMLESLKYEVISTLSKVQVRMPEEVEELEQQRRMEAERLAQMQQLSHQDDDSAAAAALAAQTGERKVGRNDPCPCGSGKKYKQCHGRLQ
# [2] = biological target: T1, Ubiquitin-activating enzyme e1, putative (Leishmania donovani (strain BPK282A1)) (UniProt E9BSI1); assay: Leishmania donovani Ubiquitin Activating Enzyme (LdE1); assay type: functional; details: 30 µM
# T1 sequence (whole entry): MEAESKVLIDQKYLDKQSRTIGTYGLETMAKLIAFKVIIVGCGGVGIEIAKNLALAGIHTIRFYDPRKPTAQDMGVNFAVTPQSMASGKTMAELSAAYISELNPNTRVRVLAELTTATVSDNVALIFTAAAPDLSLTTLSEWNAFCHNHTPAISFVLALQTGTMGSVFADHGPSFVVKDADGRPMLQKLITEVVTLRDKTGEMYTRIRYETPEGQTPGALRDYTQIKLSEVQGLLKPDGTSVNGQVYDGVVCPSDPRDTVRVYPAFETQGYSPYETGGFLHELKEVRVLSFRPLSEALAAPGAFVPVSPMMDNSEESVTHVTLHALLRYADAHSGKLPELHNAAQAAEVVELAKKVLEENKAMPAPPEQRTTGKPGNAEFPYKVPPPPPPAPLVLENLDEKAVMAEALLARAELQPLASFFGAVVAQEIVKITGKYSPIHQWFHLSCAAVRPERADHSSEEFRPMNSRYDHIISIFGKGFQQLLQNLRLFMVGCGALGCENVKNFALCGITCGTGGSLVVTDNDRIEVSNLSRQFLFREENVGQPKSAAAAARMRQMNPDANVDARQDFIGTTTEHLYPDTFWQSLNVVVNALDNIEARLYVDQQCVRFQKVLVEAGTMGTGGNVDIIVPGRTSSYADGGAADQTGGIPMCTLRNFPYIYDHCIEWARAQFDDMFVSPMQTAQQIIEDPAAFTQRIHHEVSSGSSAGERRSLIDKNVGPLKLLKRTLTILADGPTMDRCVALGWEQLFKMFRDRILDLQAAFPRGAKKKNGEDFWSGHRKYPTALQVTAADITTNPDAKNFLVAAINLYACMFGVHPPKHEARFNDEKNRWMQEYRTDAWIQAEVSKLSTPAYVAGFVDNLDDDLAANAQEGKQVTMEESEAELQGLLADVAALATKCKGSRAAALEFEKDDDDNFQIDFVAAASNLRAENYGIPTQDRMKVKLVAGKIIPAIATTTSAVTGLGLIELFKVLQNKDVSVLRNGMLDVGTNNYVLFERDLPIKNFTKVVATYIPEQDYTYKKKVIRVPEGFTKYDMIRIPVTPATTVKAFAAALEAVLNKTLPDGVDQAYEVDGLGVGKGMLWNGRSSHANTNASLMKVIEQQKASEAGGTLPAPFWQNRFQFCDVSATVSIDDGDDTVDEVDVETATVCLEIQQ
# [3] = biological target: Sialic acid-binding Ig-like lectin 9 (Homo sapiens) (UniProt Q9Y336); assay: Hs-Siglec9 ALPHAscreen SOP 20170721; details: 10 µM
# Sialic acid-binding Ig-like lectin 9 (Homo sapiens), sequence (Q9Y336 whole entry): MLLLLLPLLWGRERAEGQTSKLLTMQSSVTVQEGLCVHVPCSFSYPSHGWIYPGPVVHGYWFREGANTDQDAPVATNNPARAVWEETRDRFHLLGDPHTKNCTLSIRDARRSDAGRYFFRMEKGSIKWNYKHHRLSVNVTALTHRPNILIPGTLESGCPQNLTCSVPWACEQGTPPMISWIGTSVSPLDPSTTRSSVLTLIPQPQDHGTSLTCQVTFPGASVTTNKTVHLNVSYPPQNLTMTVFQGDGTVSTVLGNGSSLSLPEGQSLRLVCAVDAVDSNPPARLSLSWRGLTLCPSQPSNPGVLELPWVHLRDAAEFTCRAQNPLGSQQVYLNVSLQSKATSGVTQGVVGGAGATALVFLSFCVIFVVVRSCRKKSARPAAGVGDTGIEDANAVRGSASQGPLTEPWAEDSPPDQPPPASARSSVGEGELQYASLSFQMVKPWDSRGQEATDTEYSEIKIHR
# Trypanosoma cruzi = assay: Trypanosoma cruzi phosphomannomutase and mannose-1-phosphate guanylyltransferase assay; assay type: functional; details: 10 µM
# [4] = biological target: T2, Arginase-2, mitochondrial (Homo sapiens) (UniProt P78540); assay: in vitro enzyme assay to detect the production of urea directly proportional to the activity of Arginase II; assay type: functional; details: 33.3 µM; note: in the data most compounds retested in dose-response had high values
# T2 sequence (whole entry): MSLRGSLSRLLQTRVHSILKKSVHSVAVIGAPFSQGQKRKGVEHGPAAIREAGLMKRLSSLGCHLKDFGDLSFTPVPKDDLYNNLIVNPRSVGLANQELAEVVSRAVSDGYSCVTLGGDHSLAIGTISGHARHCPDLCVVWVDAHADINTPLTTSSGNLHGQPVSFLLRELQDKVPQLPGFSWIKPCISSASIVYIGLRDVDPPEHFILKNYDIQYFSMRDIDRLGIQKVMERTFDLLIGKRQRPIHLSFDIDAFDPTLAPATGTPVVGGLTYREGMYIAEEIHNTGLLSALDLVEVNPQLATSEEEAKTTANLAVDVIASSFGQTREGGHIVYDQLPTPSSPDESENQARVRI
# [5] = biological target: T3, Proteasome subunit beta (Trypanosoma cruzi) (UniProt O96673); assay: Trypanosoma cruzi proteasome chymotrypsin-like activity (TcProtChymo) assay.; note: in the data most compounds retested in dose-response had high values; assay type: functional; details: 9.37 µM
# T3 sequence (whole entry): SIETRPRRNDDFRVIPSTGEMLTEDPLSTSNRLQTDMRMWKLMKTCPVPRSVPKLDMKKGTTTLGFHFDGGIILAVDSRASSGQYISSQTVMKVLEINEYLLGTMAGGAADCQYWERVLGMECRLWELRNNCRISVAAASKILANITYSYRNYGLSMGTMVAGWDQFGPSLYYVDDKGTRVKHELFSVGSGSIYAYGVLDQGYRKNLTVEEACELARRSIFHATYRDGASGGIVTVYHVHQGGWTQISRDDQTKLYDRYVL
# Homo sapiens = organism: Homo sapiens; assay: To identify inhibition of the IFN signalling (Jak-Stat) pathway via expression of an eGFP reporter gene under the control of an IFN-stimulated response element (ISRE) containing MxA promoter.; assay type: functional; details: 30 µM
# [6] = biological target: T4, Tyrosyl-tRNA synthetase, putative (Trypanosoma cruzi (strain CL Brener)) (UniProt Q4DSP6); assay: Trypanosoma cruzi tyrosyl tRNA synthetase (TcYRS) _High Tyrosine SOP; assay type: functional; details: 30 µM; note: in the data most compounds retested in dose-response had high values
# T4 sequence (whole entry): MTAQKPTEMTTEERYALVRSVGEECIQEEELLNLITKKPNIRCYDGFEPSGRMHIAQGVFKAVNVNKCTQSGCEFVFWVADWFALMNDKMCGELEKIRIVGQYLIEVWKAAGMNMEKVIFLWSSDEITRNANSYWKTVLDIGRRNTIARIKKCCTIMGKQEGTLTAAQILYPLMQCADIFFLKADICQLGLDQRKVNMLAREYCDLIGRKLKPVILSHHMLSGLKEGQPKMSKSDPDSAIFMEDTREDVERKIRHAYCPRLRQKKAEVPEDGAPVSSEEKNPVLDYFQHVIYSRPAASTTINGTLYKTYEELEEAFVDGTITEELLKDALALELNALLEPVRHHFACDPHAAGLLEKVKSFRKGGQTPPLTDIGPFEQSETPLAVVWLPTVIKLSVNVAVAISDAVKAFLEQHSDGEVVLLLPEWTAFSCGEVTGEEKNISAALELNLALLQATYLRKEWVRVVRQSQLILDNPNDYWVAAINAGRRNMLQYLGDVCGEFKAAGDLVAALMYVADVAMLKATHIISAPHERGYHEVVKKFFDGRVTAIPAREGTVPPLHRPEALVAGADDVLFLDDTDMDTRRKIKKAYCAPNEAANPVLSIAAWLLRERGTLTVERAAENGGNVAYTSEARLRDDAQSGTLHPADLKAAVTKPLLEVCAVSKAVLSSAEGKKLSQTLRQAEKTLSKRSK
# [7] = biological target: T4, Tyrosyl-tRNA synthetase, putative (Trypanosoma cruzi (strain CL Brener)); assay: Trypanosoma cruzi tyrosyl tRNA synthetase (TcYRS) SOP; assay type: functional; details: 30 µM
# [8] = biological target: Chromo domain-containing protein 1 (Saccharomyces cerevisiae (strain ATCC 204508 / S288c) (Baker's yeast)) (UniProt P32657); assay: ScCHD-1 Enzyme Inhibition Assay; assay type: functional; details: 30 µM; note: in the data most compounds retested in dose-response had high values
# Chromo domain-containing protein 1 (Saccharomyces cerevisiae (strain ATCC 204508 / S288c) (Baker's yeast)), sequence (P32657 whole entry, the tested form may be a part): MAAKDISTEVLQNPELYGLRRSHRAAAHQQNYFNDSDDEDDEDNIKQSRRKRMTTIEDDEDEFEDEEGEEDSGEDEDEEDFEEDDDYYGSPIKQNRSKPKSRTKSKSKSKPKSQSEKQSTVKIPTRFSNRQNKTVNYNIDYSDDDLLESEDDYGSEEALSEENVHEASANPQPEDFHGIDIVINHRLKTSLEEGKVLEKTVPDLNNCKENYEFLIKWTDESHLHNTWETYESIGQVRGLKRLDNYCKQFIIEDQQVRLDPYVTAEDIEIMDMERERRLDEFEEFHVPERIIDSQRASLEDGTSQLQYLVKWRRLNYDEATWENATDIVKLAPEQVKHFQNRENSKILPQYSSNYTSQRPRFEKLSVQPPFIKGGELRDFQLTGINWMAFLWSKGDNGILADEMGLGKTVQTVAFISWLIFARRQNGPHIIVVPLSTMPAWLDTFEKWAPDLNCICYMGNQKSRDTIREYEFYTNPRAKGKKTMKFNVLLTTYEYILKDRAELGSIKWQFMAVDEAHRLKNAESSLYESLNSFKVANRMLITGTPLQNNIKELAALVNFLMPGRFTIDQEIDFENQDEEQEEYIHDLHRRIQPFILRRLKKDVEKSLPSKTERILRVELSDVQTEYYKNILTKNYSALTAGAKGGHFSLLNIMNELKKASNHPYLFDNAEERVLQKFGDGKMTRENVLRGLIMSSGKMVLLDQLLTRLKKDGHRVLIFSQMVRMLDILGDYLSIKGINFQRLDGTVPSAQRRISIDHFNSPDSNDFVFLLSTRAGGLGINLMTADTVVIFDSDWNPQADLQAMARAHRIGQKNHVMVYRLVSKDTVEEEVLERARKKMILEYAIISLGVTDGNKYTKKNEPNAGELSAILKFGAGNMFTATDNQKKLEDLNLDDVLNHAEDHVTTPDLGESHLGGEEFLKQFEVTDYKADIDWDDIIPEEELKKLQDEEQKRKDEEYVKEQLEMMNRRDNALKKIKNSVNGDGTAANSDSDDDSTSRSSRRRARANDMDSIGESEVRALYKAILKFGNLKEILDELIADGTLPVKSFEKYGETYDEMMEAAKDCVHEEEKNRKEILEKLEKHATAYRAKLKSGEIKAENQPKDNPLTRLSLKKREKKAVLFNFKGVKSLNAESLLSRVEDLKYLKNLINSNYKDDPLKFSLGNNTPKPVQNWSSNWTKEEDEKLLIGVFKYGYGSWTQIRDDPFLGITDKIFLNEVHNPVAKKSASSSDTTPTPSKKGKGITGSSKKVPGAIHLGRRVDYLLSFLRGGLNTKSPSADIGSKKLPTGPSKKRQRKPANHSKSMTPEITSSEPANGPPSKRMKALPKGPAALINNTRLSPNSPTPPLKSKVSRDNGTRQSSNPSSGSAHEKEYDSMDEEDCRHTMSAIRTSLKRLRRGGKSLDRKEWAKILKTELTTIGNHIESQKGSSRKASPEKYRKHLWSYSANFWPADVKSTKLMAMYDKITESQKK
# [9] = biological target: AMP-activated protein kinase, AMPK (Homo sapiens) (UniProt P54646+O43741+P54619+Q9UGJ0+Q9Y478+Q13131+Q9UGI9); assay: AMP-dependent Kinase enzyme assay. An in vitro enzyme assay that detects ADP turnover that is directly proportional to AMPK activity. This uses naive AMPK that is activated during the assay with MK-8722; assay type: functional; details: 30 µM
SMILES,Percent Effect [1] [%],Percent Effect [2] [%],Percent Effect [3] [%],Percent Effect (Trypanosoma cruzi) [%],Percent Effect [4] [%],Percent Effect [5] [%],Percent Effect (Homo sapiens) [%],Percent Effect [6] [%],Percent Effect [7] [%],Percent Effect [8] [%],Percent Effect [9] [%]
CCN(C)Cc1cnc(S(=O)(=O)CC)n1CCOC,-9.54,0,-2.25,-3.4,2.45,-0.856,0.566,1.6,4.88,2.11,
CCNC(=O)[C@@H]1C[C@H](NC(=O)Cc2ccsc2)CN1Cc1ccc(C)o1,-3.95,13.5,10.2,9.02,14.3,20.9,20.3,7.98,21.9,80.5,
CCc1[nH]ncc1C(=O)N1CCCC(n2nc(C)nc2C)C1 (stereo not given),-6.31,2.56,-8.9,11.9,-1.23,2.82,7.13,0.478,8.43,-10.4,
CCSCC(C)NCc1ccccc1-n1ccnc1 (stereo not given),,,,,,,,,,,7.25
CCn1ccnc1CN(C)CC1CCCN1c1cccnn1 (stereo not given),-2.58,2.67,-5.89,0,0.887,20.8,6.16,5.79,12.8,-11.5,
CCc1ccc(CN2CCC3(CC2)NC(=O)CC3c2ccncc2)o1 (stereo not given),-9.93,6.49,-0.747,-3.21,-5.26,9.27,-2.1,0.526,7.69,-2.68,
CNC(=O)Cc1ccc(NC(=O)NCC(C)c2ncc(C)s2)cc1 (stereo not given),,,,,,,,,,,-3.25
Cc1n[nH]c(C)c1C1COCCN1C(=O)c1ccccc1 (stereo not given),0.213,-2.56,15,-3.47,8.61,3.67,20.7,-1.44,-1.21,-0.727,
CCNc1cc2c(nn1)CCN(C(=O)c1cc3nc(C)ccc3o1)C2,-8.41,13.3,11.1,9.04,-0.887,20.4,6.54,5.79,15.4,-6.95,
COc1cc2ncn(Cc3ncc[nH]3)c(=O)c2cc1OC,,,,,,,,,,,-1.8
O=C(O)c1csc(S(=O)(=O)Nc2cccc(OC(F)F)c2)c1,-5.06,-7.69,-2.43,-1.03,5.74,8.11,2.87,-5.26,1.21,-6.19,
COCCN1C[C@@H]2CN(C(=O)[C@H]3CCCO3)C[C@@H]2C1=O,0.0627,16.9,-1.76,-6.38,3.65,24.5,7.75,7.73,12.5,-7.63,
CCCS(=O)(=O)NCc1ncc(C)c(OC)c1C,,,,,,,,,,,6.9
COC(=O)c1cccn1C1CCN(CC(=O)NC2CCCCC2)CC1,-0.883,15.6,8.78,-1.31,3.07,13.5,2.4,9.8,21.2,-5.06,
Cc1ccccc1C(NC(=O)CCCS(C)(=O)=O)C(C)(C)C (stereo not given),,,,,,,,,,,7.1
CCC(=O)N1CCC(O)(c2ncc(OC)nc2OC)CC1,-1.18,9.33,3.93,-3.55,3.1,9.03,8.31,5.29,7.5,-17.1,
Cc1cc(N2CCC(NC(=O)C3CC3)CC2)nc(-c2ccncc2)n1,-0.846,23.4,0.849,2.98,-1.43,13,9.23,12.8,35.3,-0.543,
CS(=O)(=O)NCC1CCCN(C(=O)COCC(F)(F)F)C1 (stereo not given),-0.972,15.4,0.69,0.845,2.87,6.57,9.12,2.39,22.9,-7.07,
COc1ccc(Br)c(NC(=O)NCc2cnn(C)c2)c1,,,,,,,,,,,-1.99
CCc1ccc(NC(=O)CCN2CC(n3nc(C)cc3C)C2)cc1,,,,,,,,,,,-4.58
O=C(Cn1cc(-c2ccccc2)cn1)N1CCNC1=O,,,,,,,,,,,0.445
NC(=O)c1ccc(CNC(=O)NCc2cc[nH]n2)cc1,,,,,,,,,,,-5.62
Cc1noc(C)c1-c1n[nH]c2c1CN(S(=O)(=O)c1ccsc1)CC2,,,,,,,,,,,7.37
